Inhibition of corepressor binding data for 93 compounds are collected here from PubChem BioAssay AID602229 (The Scripps Research Institute Molecular Screening Center, 2012).

Hit rate of the full screen: of about 360,000 compounds, about 1,300 (0.36%) were called active. What follows is part of a selection rich in actives, with near analogues and random picks from the rest. Unmarked numbers belong to inactive results.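 How the source made its calls: active means inhibition above the mean of all tested compounds plus 3 SD (cut at about 70% in these data); inactive means the rest.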

Sequence of Photoreceptor-specific nuclear receptor (Homo sapiens) (Q9Y5X4 whole entry, looked up, the tested form may be a part): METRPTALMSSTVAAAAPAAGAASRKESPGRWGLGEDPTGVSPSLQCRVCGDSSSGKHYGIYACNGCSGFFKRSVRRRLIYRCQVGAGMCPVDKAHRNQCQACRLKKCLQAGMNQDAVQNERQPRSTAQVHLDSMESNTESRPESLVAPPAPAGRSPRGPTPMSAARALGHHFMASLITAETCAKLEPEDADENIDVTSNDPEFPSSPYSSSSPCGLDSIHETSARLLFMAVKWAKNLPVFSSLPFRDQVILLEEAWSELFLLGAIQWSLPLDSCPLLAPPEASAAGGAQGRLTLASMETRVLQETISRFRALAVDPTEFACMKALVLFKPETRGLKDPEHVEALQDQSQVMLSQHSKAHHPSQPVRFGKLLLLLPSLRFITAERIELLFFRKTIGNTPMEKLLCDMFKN

The experiment addresses Photoreceptor-specific nuclear receptor (Homo sapiens) (UniProt Q9Y5X4). Put plainly: NR2E3 agonists in two-hybrid cells, primary screen, cell-based, luminescence, CHO-S, Gal4-NCOR/VP16-NR2E3 (AID 602229).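 Further: 0% = DMSO with NR2E3 transfected cells and 100% = cells lacking NR2E3 construct; higher means lower luciferase signal from less NR2E3 corepressor binding.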 The note with it: luciferase, at 3.98 µM, stronger effect = higher value.
In the case of `O=C(Nc1cc(-c2ccccc2)nn1-c1ccccc1F)c1ccc([N+](=O)[O-])cc1`, the inhibition of corepressor binding is 7.55%.

Turning to `Cc1c(C(=O)N(Cc2ccccc2)Cc2cccnc2)cnn1-c1ccc(F)cc1`, the inhibition of corepressor binding is 0.5%.

In the case of `O=C(CN1CCSCC1)N/N=C/c1ccc(F)cc1F`, the inhibition of corepressor binding is -6.92%.

For `COc1cc(OC)cc(C(=O)NC(=S)N2CCN(c3ccc(C(F)(F)F)cc3[N+](=O)[O-])CC2)c1`, the inhibition of corepressor binding is -27.8%. Regarding `CCn1c(CNC(=O)c2cc(OC)c(OC)c(OC)c2)cc2cc(C)ccc21`, the inhibition of corepressor binding was 89.3% (active).

Turning to `Cn1cc(CN2CCCCC2c2ccccn2)c(-c2ccc3c(c2)OCCO3)n1` (stereo not drawn), the inhibition of corepressor binding is -4.51%. The figure for `Cc1ccnc(NC(=O)Cn2ccc([N+](=O)[O-])n2)c1` is -2.77%; for `COc1cccc(CNC(C)C(=O)Nc2ccc(S(=O)(=O)N3CCCC3)cc2)c1` (stereo not drawn) it is 3.95%; for `O=C(Nc1ccc(Br)cc1)c1cc(S(=O)(=O)Nc2ccccn2)ccc1Cl` it is 0.47%. The figure for `CC(=O)N1CCCc2cc(S(=O)(=O)N3CCCC(C(=O)N4CCN(c5cccc(Cl)c5)CC4)C3)ccc21` (stereo not drawn) is 97.5% (active).

Regarding `Cc1ccc(S(=O)(=O)N2CCC3(CC2)OCCO3)c(C)c1`, the inhibition of corepressor binding was -34.4%.

Regarding `Cc1ccc(NC(=S)N(CCN(C)C)Cc2cccs2)cc1C`, the inhibition of corepressor binding was -15.7%. Take `CCN1/C(=C\c2ccc3ccccc3[n+]2CC)Sc2cc(C)ccc21`: the inhibition of corepressor binding is 89.4% (active).

On to `C=C(Br)CN1CCN(CC(=C)Br)CC1`, for which the inhibition of corepressor binding was -7.79%. With `Cc1nc2c(OCc3ccc(Cl)cc3Cl)cccn2c1N(C)CC1CC1` the figure was -9.82%; with `CCCCC[C@@H]1C=C(C(=O)OCC)[C@H](c2ccccc2)N1S(=O)(=O)c1ccc(C)cc1`, 16.2%. The figure for `CCN(CC)C(=O)C1=C(C)N(Cc2ccc(C(C)(C)C)cc2)C(=O)C(CC(=O)NCc2cccc3ccccc23)C1` (stereo not drawn) is 20.9%. With `C[C@@H]1NC(=O)c2cc([N+](=O)[O-])cc(F)c2NCCC[C@@H](C(N)=O)NC(=O)[C@H](CC(N)=O)NC1=O` the figure was -1.65%.

Regarding `O=C(Nc1ccccn1)C1CCN(S(=O)(=O)c2ccc3c(c2)OCCO3)CC1`, the inhibition of corepressor binding is -51.8%.

With `Cc1ccc(C)c(S(=O)(=O)N2CCN(c3ncnc4sccc34)CC2)c1`, the inhibition of corepressor binding is 85.8% (active). Take `Cc1ccc(CN(N=Nc2nonc2N)c2nonc2N)c(C)c1`: the inhibition of corepressor binding was -19.7%. With `CCCOc1ccc(Cc2c(Cl)nc(SC)nc2NC)cc1` the figure was 92.3% (active); with `COc1ccc2nc(-c3ccccn3)ccc2c1`, -147%. With `CCc1nnc(NC(=O)CSc2nc3c(c(=O)n2-c2ccccc2OC)SCC3)s1` the figure was -5.3%; with `C/C(=N\NC(=S)NCc1ccccc1)C1CCCCC1`, 14.7%; with `Nc1[nH]c(C(=O)c2ccccc2)c(-c2ccncc2)c1C(=O)NCc1cccc2ccccc12`, 3.22%. The figure for `COc1ccc(NC(=O)C2=NNC(=O)CC2)cc1S(=O)(=O)N1CCCCC1` is -7.29%.

For the compound `CC1=C(C(=O)NC2CC(C)(C)Cc3c2cnn3-c2ccc(C)cc2)OCCO1` (stereo not drawn), the inhibition of corepressor binding is -12.3%.

Regarding `COC(=O)[C@]1(S(=O)(=O)c2ccccc2)C[C@@H]2ON=C(c3ccc(OC)cc3)[C@@H]2C1`, the inhibition of corepressor binding is -7.87%. With `Fc1cccc(CSc2nnc3ccc(-c4ccncc4)nn23)c1` the figure was 6.42%; with `Cn1c(=O)oc2cc(S(=O)(=O)N3CCC(C(=O)Nc4ccc(OC(F)(F)F)cc4)CC3)ccc21`, -16.6%; with `COC(=O)[C@]12CCCCC=C1N(Cc1ccco1)C(=O)[C@H](CC(=O)NCCCCc1ccccc1)C2`, -23.9%. On to `C[C@H](CO)N1C[C@H](C)[C@H](CN(C)CC2CC2)Oc2ccc(NC(=O)CCN3CCOCC3)cc2C1=O`, for which the inhibition of corepressor binding was -4.02%. With `O=C(CCNC(=O)c1ccc(Cl)cc1)NC1CCCc2ccccc21` (stereo not drawn), the inhibition of corepressor binding was -14.3%. With `N#CC1=C(N)Oc2[nH]c(=S)[nH]c(=O)c2C12C(=O)Nc1ccccc12` (stereo not drawn) the figure was -7.36%; with `COc1cc(CCC(=O)Nc2ccncc2Cl)cc(OC)c1OC`, -4.52%. With `CCOC(=O)N1CCN(C(=O)C2CCN(c3ncnc4c3sc3cccc(F)c34)CC2)CC1` the figure was 78.5% (active); with `COc1cccc(N(CC(=O)NC2CCCC2)C(=O)CCCC(=O)Nc2ccccn2)c1`, -5.7%; with `Cc1nc2c(-c3ccccc3)c(C)[nH]n2c(=O)c1Cl`, 9.97%.

For the compound `Cc1nc2ccccc2c(C(=O)O)c1-c1ccccn1`, the inhibition of corepressor binding is -21.4%.

As for `COc1ccc(F)cc1S(=O)(=O)N1CCCCC1`, the inhibition of corepressor binding is 4.16%. The figure for `CCNC(=O)CCc1nc(-c2ccc(C(C)(C)C)cc2)no1` is 75.3% (active); for `COc1cccc(C(=O)Nc2c3c(nn2-c2cccc(C)c2C)CS(=O)(=O)C3)c1OC` it is -6.84%. As to `Cc1nc(-c2ccc(F)cc2)c(CC(=O)Nc2cc(S(=O)(=O)N3CCCCC3)ccc2C)s1`, the inhibition of corepressor binding was 82.8% (active). For `Cc1ccc([N+](=O)[O-])cc1S(=O)(=O)N1CCCN(C)CC1`, the inhibition of corepressor binding was -11.3%. With `Cc1ccc(-c2cnc(C(O)c3cc(Cl)cc(Cl)c3)[nH]2)cc1` (stereo not drawn), the inhibition of corepressor binding was -10.6%. With `CCc1ccc(CNC(=O)CCc2nc(-c3cccs3)no2)cc1` the figure was -4.34%; with `O=C(COc1ncnc2ccccc12)NC(=O)NCc1ccccc1`, 9.2%. With `CCC(=O)c1ccc(OCC(O)Cn2nc(C)c(C(C)=O)c2C)cc1` (stereo not drawn) the figure was -7.85%; with `OCCCNc1nccc(-c2cc(Nc3cccc(Cl)c3)ncn2)n1`, 101% (active); with `O=S1(=O)CC(N2CCSCC2)CN1Cc1cn(Cc2cccc(Cl)c2)nn1` (stereo not drawn), -19.4%.

On to `CC(/C=C/c1ccco1)=N/NC(=O)C1COc2ccccc2O1` (stereo not drawn), for which the inhibition of corepressor binding is -22.3%. With `NC(=O)C1CCN(CC(O)CSc2ccc(F)cc2)CC1` (stereo not drawn) the figure was -11.6%; with `CCN1C(=O)/C(=C\N2CCOCC2)SC1=S`, -3.91%.

As to `CN(C)C(=S)N=c1ssc(=S)n1Cc1ccco1`, the inhibition of corepressor binding was 91.5% (active). With `COc1cccc(CNC(=O)CCN2C(=S)NC(C)(C)CC2C)c1` (stereo not drawn), the inhibition of corepressor binding was 9.24%. With `Cc1ccc(NC(=O)C(C)Sc2nnc(C3CC3)n2C2CC2)cc1S(=O)(=O)N1CCOCC1` (stereo not drawn) the figure was 13%; with `O=C(Nc1nnc(-c2ccccc2)o1)c1cc(-c2cccs2)nc2ccccc12`, 88.7% (active).

`N#Cc1ccc(COC(=O)Cn2nnc(-c3ccccc3)n2)cc1`: the inhibition of corepressor binding was 19.6%. On to `COC(=O)c1cc(S(=O)(=O)NCC2CCN(Cc3ccc(Cl)cc3)CC2)cn1C`, for which the inhibition of corepressor binding is 16.9%. The figure for `O=C(NC(Nc1nc2ccc([N+](=O)[O-])cc2s1)(C(F)(F)F)C(F)(F)F)c1ccccc1` is 102% (active); for `COc1cccc(NS(=O)(=O)c2ccc(-c3coc(C)n3)cc2)c1` it is 50.6%. Consider `CCNC(=O)c1c(O)c2cccc3c2n(c1=O)CC3`, for which the inhibition of corepressor binding is -12.8%. Regarding `CCOc1ccc(-c2noc(CCC(=O)NC3CCCC3)n2)cc1OC`, the inhibition of corepressor binding is 4.53%.

With `COc1ccc(S(=O)(=O)N2CCc3ccccc32)cc1C(=O)Nc1cc(S(C)(=O)=O)ccc1Cl`, the inhibition of corepressor binding was -23.6%. The figure for `CCOC(=O)N1CCN(C(=O)C2CCN(Cc3ccc(OC)cc3OC)CC2)CC1` is 9.52%; for `O=C(C1CCC1)N1CCc2cc(S(=O)(=O)NCc3cccnc3)ccc21` it is 10%; for `COC(=O)c1ccc(NS(=O)(=O)c2cc3c4c(c2)C(C)C(=O)N4CCC3)cc1` (stereo not drawn) it is -17.2%. With `Cc1cc(C)n(CCC(=O)N2CCN(S(=O)(=O)c3ccc(C)c(C)c3)CC2)n1` the figure was 3.36%; with `O=C(c1cc(COc2c(F)cccc2F)on1)N1CCSCC1`, -9.64%; with `Cc1ccc(S(=O)(=O)N2CCN(Cc3cccc(C)c3O)CC2)cc1`, 4.5%.

With `Cc1[nH]n(-c2cccc(Cl)c2)c(=O)c1-c1ccc(Cl)cc1`, the inhibition of corepressor binding was 85% (active). `COc1ccc(S(=O)(=O)N2CCN(C(C)C(=O)Nc3ccc(C(C)C)cc3)CC2)cc1` (stereo not drawn): the inhibition of corepressor binding is 94.6% (active).

As to `CCn1c(/C=C/c2ccc([N+](=O)[O-])o2)nc2ccccc2c1=O`, the inhibition of corepressor binding is 9.98%. For `COC(=O)c1ccc2c(c1)S(=O)(=O)NC2C` (stereo not drawn), the inhibition of corepressor binding was 1.74%. For the compound `CCOCCCNC(=O)C(=O)NCCCOCC`, the inhibition of corepressor binding is 8.99%. With `CN(CCc1cnn(C)c1)Cc1cn(C)nc1-c1ccccc1F` the figure was -12.1%; with `OC[C@@H]1CN(Cc2ccc(-c3ccccc3)cc2)C[C@H](n2cnc3c(NC4CCCC4)ncnc32)O1`, 91.4% (active). With `CCCCn1nnnc1C(c1ccccc1)N1CCN(c2ccccc2OC)CC1` (stereo not drawn), the inhibition of corepressor binding is -15.1%. With `CC1(C(=O)NS(=O)(=O)c2ccc(Cl)cc2)CCN1C(=O)CC1CCCC1` (stereo not drawn) the figure was 9.74%. The figure for `O=C(Nc1ccccc1Cl)/C(Cl)=C(\Cl)S(=O)c1ccccc1` (stereo not drawn) is 90.4% (active); for `COc1ccc(S(=O)(=O)n2nc(C)c(S(=O)(=O)N3CCOCC3)c2C)cc1` it is -29.6%. The figure for `COc1ccc(NS(=O)(=O)c2ccc(N3CCN(CCO)CC3)c([N+](=O)[O-])c2)cc1` is 17.4%; for `CCCOc1ccc(Cc2c(O)nc(SC)[nH]c2=O)cc1C` it is -21.5%; for `COc1ccc(NS(=O)(=O)c2ccc(Oc3c(C#N)cccc3C#N)cc2)cc1` it is 86.5% (active). On to `COc1ccc(S(=O)(=O)Nc2cccnc2)c(Cl)c1Cl`, for which the inhibition of corepressor binding was -20.2%.

For the compound `CC1CC1C(=O)OCC(=O)c1c(N)n(C)c(=O)n(C)c1=O` (stereo not drawn), the inhibition of corepressor binding was 4.9%. With `O=C(NNS(=O)(=O)Cc1ccccc1)c1ccc([N+](=O)[O-])cc1` the figure was 0.72%; with `Cc1ccnc(NC(=O)C2CCN(S(=O)(=O)c3c(C)c(C)cc(C)c3C)CC2)c1`, 80.9% (active); with `Cc1ccc(S(=O)(=O)NC(C)C(=O)NCc2ccc(Cl)cc2)cc1` (stereo not drawn), -5.53%. `Cc1ccc(C)c(NC(=O)CN(C)C(=O)c2ccc3ncsc3c2)c1`: the inhibition of corepressor binding was -19.7%. The figure for `COc1ccc(CNc2ncnc3ccccc23)cc1` is 96.1% (active); for `COc1ccc(CC(=O)NC2CCSc3ccccc32)cc1OC` (stereo not drawn) it is -3.29%.
